# Experimental data taken from PubChem BioAssay (Tox21).
# “And” between values parts separate entries of the source, which are not always exact repeats. Equal values may be shown once. Results filed as inconclusive are left out. Where a call stands in place of a potency, no number is given. Where a structure was tested more than once in an assay, its records may differ in their call. The source made the active and inactive calls. Calls follow the shape of the dose curve; as a rule, active = well fitted curve in the direction sought with a large enough effect in the repeat runs; inconclusive = weak or mixed curves; inactive = no such curve, though single readings can be large; an effect the other way counts as inactive or inconclusive.
# Columns and labels:
# [1] = biological target: Cytochrome P450 2C9 (Homo sapiens) (UniProt P11712); assay: Cytochrome P450 Family 2 Subfamily C Member 9 (CYP2C9) small molecule antagonists: luciferase reporter qHTS assay (AID 1671198); as to activity change, negative = inhibition: series mostly up to about 120 µM
# Sequence of Cytochrome P450 2C9 (Homo sapiens) (P11712 whole entry, looked up): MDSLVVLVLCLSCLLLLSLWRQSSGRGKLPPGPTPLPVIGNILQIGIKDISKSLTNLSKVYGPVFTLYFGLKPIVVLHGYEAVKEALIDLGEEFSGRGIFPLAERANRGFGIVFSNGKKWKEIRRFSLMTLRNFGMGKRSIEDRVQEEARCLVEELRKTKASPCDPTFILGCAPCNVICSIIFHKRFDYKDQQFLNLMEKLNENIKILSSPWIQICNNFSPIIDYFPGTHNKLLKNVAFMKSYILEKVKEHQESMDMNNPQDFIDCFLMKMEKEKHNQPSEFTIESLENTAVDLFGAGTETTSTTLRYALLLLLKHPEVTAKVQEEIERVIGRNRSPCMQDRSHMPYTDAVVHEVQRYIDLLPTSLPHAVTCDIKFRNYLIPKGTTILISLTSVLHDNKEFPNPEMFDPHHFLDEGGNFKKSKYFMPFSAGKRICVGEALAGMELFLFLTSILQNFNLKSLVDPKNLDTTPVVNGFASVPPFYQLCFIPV
# How it was run: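 CYP2C9 activity was measured with a P450-Glo proluciferin substrate. Enzyme–substrate mix was held with compound for 10 min at room temperature, then NADPH regeneration solution was added for 1 h at 37C. Luciferin product was read as luminescence.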
# [2] = biological target: Cytochrome P450 1A2 (Homo sapiens) (UniProt P05177); assay: Cytochrome P450 Family 1 Subfamily A Member 2 (CYP1A2) small molecule antagonists: luciferase reporter qHTS assay (AID 1671199); as to activity change, negative = inhibition: series mostly up to about 120 µM
# Sequence of Cytochrome P450 1A2 (Homo sapiens) (P05177 whole entry, looked up): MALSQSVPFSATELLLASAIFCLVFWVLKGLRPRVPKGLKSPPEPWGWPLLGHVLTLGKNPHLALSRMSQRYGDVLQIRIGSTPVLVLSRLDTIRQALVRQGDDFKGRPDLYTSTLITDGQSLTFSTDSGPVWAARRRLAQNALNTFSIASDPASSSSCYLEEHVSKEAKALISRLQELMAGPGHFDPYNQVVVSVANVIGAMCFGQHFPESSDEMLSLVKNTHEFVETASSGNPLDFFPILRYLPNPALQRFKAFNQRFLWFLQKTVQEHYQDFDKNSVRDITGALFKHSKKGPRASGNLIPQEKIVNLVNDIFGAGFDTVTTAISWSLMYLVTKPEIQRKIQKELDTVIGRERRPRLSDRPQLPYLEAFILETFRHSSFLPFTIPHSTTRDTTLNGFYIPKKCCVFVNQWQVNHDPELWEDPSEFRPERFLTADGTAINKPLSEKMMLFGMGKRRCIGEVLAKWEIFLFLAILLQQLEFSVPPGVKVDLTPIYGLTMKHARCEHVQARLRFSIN
# How it was run: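 Steps: enzyme-substrate mix dispensed; test compounds and furafylline control pinned in; 10 min room temperature; NADPH regeneration solution added, 1 h; reaction stopped with luciferin detection reagent; luminescence read after 20 min.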
# [3] = biological target: Voltage-gated inwardly rectifying potassium channel KCNH2 (Homo sapiens) (UniProt Q12809); assay: Human Ether-a-go-go-Related Gene (hERG) channel small molecule antagonists: fluorescence cell-based qHTS assay (AID 1671200);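 as to activity change, negative = inhibition: hERG-expressing U2OS cells given a thallium stimulus after FluxOR II dye loading; series mostly up to about 77 µM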
# Sequence of Voltage-gated inwardly rectifying potassium channel KCNH2 (Homo sapiens) (Q12809 whole entry, looked up): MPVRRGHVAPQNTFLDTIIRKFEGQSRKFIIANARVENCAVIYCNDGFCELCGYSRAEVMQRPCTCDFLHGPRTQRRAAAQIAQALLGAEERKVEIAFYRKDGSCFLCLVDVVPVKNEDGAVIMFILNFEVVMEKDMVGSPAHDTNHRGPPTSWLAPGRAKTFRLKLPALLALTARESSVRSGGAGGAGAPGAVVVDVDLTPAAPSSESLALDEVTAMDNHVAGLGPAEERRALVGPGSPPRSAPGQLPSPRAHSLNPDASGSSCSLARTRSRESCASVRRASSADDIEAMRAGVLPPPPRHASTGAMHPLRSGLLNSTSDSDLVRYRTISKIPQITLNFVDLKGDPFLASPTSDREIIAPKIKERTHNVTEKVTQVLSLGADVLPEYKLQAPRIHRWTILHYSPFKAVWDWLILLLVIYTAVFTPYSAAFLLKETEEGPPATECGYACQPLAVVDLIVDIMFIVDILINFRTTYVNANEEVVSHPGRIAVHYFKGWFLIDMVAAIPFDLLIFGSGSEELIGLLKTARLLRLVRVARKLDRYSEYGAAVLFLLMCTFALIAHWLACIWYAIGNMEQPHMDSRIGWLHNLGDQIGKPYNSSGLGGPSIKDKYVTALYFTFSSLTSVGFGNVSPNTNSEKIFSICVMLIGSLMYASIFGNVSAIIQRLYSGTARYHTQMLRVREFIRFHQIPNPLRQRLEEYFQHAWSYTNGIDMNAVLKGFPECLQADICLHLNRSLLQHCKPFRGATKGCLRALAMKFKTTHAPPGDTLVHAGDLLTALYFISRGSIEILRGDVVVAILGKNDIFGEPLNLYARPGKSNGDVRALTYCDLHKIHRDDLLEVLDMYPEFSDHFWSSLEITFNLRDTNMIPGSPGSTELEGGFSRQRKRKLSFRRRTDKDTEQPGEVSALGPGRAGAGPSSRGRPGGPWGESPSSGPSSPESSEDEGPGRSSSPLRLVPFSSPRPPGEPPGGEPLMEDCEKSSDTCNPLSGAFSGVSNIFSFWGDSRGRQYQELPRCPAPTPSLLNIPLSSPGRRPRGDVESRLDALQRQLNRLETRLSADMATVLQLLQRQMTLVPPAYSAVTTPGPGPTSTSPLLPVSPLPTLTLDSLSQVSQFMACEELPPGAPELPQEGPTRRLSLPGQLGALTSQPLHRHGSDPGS
# How it was run: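 In this thallium-flux screen, overnight-cultured U2OS cells bearing the channel are dye-loaded in darkness for an hour, rested 10 min at room temperature, and then monitored kinetically at 480/540 nm for two minutes post-stimulus.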
# [4] = biological target: Cytochrome P450 3A4 (Homo sapiens) (UniProt P08684); assay: Cytochrome P450 Family 3 Subfamily A Member 4 (CYP3A4) small molecule antagonists: luciferase reporter qHTS assay (AID 1671201); as to activity change, negative = inhibition: series mostly up to about 120 µM
# Sequence of Cytochrome P450 3A4 (Homo sapiens) (P08684 whole entry, looked up): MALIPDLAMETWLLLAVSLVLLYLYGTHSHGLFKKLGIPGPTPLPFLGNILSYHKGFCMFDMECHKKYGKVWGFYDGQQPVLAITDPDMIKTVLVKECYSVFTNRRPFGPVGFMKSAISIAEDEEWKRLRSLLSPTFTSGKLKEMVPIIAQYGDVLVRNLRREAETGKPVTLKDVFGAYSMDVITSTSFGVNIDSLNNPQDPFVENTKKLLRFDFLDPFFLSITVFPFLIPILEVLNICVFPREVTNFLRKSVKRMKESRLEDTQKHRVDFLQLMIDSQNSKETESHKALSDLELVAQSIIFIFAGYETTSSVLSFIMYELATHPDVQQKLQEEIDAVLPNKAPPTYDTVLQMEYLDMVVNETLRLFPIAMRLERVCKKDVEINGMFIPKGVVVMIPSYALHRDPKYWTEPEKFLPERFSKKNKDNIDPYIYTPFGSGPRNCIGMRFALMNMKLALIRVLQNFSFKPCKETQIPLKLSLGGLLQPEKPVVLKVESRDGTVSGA
# How it was run: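 CYP3A4 activity was followed with a P450-Glo proluciferin substrate. Test compounds in DMSO were preincubated 10 min; NADPH regeneration then ran 1 h, and light output was read 20 min after detection reagent.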
# Also: nearly all actives have a fitted effect of over 50% in size.
# Potency is read from the fitted curve at half-maximal effect.
compound,measurement,setting,value
COc1ccc2sc(C(=O)Nc3nnn[nH]3)c(OC(C)C)c2c1,Potency,[1],22.4 µM (active)
same,Potency,[2],inactive
same,Potency,[3],inactive
CN(C)c1ccc(N=NS(=O)(=O)O)cc1,Potency,[1],5.09 µM (active)
same,Potency,[2],9.45 µM (active)
same,Potency,[3],inactive
S=P(N1CC1)(N1CC1)N1CC1,Potency,[1],19.3 µM (active)
same,Potency,[2],57.7 µM (active)
same,Potency,[3],inactive
COc1cccc(CCc2ccccc2OCC(CN(C)C)OC(=O)CCC(=O)O)c1 (configuration not stated),Potency,[1],inactive
same,Potency,[2],30.9 µM (active)
same,Potency,[3],inactive
CCN(CC)CCOC(=O)C1(C2CCCCC2)CCCCC1,Potency,[1],inactive
CCC(C)c1cc([N+](=O)[O-])cc([N+](=O)[O-])c1OC(=O)OC(C)C (configuration not stated),Potency,[1],35.6 µM (active)
same,Potency,[2],2.52 µM (active)
same,Potency,[3],inactive
C/C=C/C(=O)Oc1c(CCCCCC(C)C)cc([N+](=O)[O-])cc1[N+](=O)[O-],Potency,[1],2.52 µM (active)
same,Potency,[2],25.2 µM (active)
same,Potency,[3],21.9 µM (active)
CCCCCCCOC(=O)c1ccc(O)cc1,Potency,[1],35.6 µM (active) and 39.9 µM (active)
same,Potency,[2],5.64 µM (active) and 20 µM (active)
Cc1c(C)n(Cc2ccccc2)c2ccc(C(=O)OCCN(C)C)cc12,Potency,[1],15.5 µM (active)
same,Potency,[2],10.2 µM (active)
same,Potency,[3],10.7 µM (active)
CCN(CC)CCOc1ccc(C(O)(Cc2ccc(Cl)cc2)c2ccc(C)cc2)cc1 (configuration not stated),Potency,[1],38.9 µM (active)
same,Potency,[2],inactive
same,Potency,[3],1.34 µM (active)
CCC1(c2cnc[nH]2)Cc2ccccc2C1,Potency,[1],1.55 µM (active)
same,Potency,[2],8.12 µM (active)
same,Potency,[3],inactive
CC1=C(/C=C/C(C)=C/C=C/C(C)=C/C(=O)Nc2ccc(O)cc2)C(C)(C)CCC1,Potency,[1],9.17 µM (active) and 8.71 µM (active)
same,Potency,[2],72.8 µM (active) and inactive
same,Potency,[3],inactive
Oc1ccc(-c2ccc(O)cc2)cc1,Potency,[1],inactive
same,Potency,[2],28.4 µM (active)
same,Potency,[3],inactive
CN(C)CCN1CCOCC1,Potency,[1],inactive
same,Potency,[2],inactive
same,Potency,[3],inactive
CNC(=S)NN,Potency,[1],39.9 µM (active)
same,Potency,[2],39.9 µM (active)
same,Potency,[3],inactive
same,Potency,[4],inactive
Clc1ccc(C(Cn2ccnc2)OCc2ccsc2Cl)c(Cl)c1 (configuration not stated),Potency,[1],0.309 µM (active)
same,Potency,[2],4.56 µM (active)
same,Potency,[3],9.52 µM (active)
CC(C(O)c1ccccc1)N(C)CCOC(c1ccccc1)c1ccccc1 (configuration not stated),Potency,[1],17.4 µM (active)
same,Potency,[2],inactive
same,Potency,[3],1.69 µM (active)
COc1ccc(-n2nc(CCC(=O)N(C)O)cc2-c2ccc(Cl)cc2)cc1,Potency,[1],3.89 µM (active)
O=S(O)O,"activity change, negative = inhibition",[1],-8.41% [at 23.6 µM] (inactive)
same,"activity change, negative = inhibition",[2],-6.76% [at 23.6 µM] (inactive)
same,"activity change, negative = inhibition",[3],4.11% [at 15.8 µM] (inactive)
CCCCNc1c(C(=O)OCC)c(C)nc2c1cnn2CC,Potency,[1],27.5 µM (active)
same,Potency,[2],2.75 µM (active)
same,Potency,[3],inactive
Cc1oc(-c2ccccc2)nc1CCOc1ccc(C[C@H](Nc2ccccc2C(=O)c2ccccc2)C(=O)O)cc1,Potency,[1],20 µM (active)
same,Potency,[2],inactive
same,Potency,[3],inactive
C/C=C/C(=O)C1=C(C)CCCC1(C)C,Potency,[1],inactive
same,Potency,[2],inactive
same,Potency,[3],inactive
O=Nc1ccc(NO)cc1,Potency,[1],inactive
same,Potency,[2],inactive
same,Potency,[3],inactive
CC(C)c1ccc(O)c(C(C)C)c1,Potency,[1],35.6 µM (active)
same,Potency,[2],31.7 µM (active)
O=C[C@H](O)[C@H](O)[C@H](O)CO,Potency,[1],inactive
same,Potency,[2],inactive
same,Potency,[3],inactive
same,Potency,[4],inactive
CCCC(CC)CCCCCCCN (configuration not stated),Potency,[1],25.8 µM (active)
same,Potency,[2],5.15 µM (active)
same,Potency,[3],28.2 µM (active)
same,Potency,[4],3.25 µM (active)
CCOC(=O)[C@@](C)(N)Cc1ccc(O)c(O)c1,Potency,[1],inactive
same,Potency,[2],inactive
same,Potency,[3],inactive
same,Potency,[4],inactive
C=CC(=O)OCCC#N,Potency,[1],inactive
same,Potency,[2],inactive
same,Potency,[3],inactive
same,Potency,[4],inactive
CCCCCCCCCCCCCCCC,Potency,[1],39.9 µM (active)
same,Potency,[2],inactive
same,Potency,[3],inactive
same,Potency,[4],inactive
CCCCCCCCCCCCOC(=O)c1cc(O)c(O)c(O)c1,Potency,[1],9.99 µM (active) and 28.3 µM (active)
same,Potency,[2],inactive
same,Potency,[3],inactive
same,Potency,[4],17.8 µM (active) and 20 µM (active)
CCOCOCC,Potency,[1],inactive
same,Potency,[2],inactive
same,Potency,[3],inactive
same,Potency,[4],inactive
c1ccc2c(c1)CCC2,Potency,[1],inactive
same,Potency,[2],inactive
same,Potency,[3],inactive
same,Potency,[4],inactive
O=C1c2c(O)ccc([N+](=O)[O-])c2C(=O)c2c([N+](=O)[O-])ccc(O)c21,Potency,[1],28 µM (active)
same,Potency,[2],7.03 µM (active)
same,Potency,[3],inactive
same,Potency,[4],12.5 µM (active)
COc1ccccc1C=O,Potency,[1],inactive
same,Potency,[2],inactive
same,Potency,[3],inactive
same,Potency,[4],inactive
CC(=O)OC1CCCCC1,Potency,[1],inactive
same,Potency,[2],inactive
same,Potency,[3],inactive
same,Potency,[4],inactive
OCCCS,Potency,[1],inactive
same,Potency,[2],inactive
same,Potency,[3],inactive
same,Potency,[4],inactive
CC(=O)O[C@@H]1C[C@@H]2CC[C@@]1(C)C2(C)C,Potency,[1],inactive
same,Potency,[2],39.9 µM (active)
same,Potency,[3],inactive
same,Potency,[4],inactive
CC(C)C(=O)OCc1ccccc1,Potency,[1],inactive
same,Potency,[2],inactive
same,Potency,[3],inactive
same,Potency,[4],inactive
Cc1cc2c(C(C)C)c(O)c(O)c(C=O)c2c(O)c1-c1c(C)cc2c(C(C)C)c(O)c(O)c(C=O)c2c1O,Potency,[1],34.7 µM (active)
same,Potency,[2],inactive
same,Potency,[3],inactive
same,Potency,[4],inactive
CCCCN(C)C,Potency,[1],inactive
same,Potency,[2],inactive
same,Potency,[3],inactive
same,Potency,[4],inactive
CCO[Si](C)(C)OCC,Potency,[1],inactive
same,Potency,[2],inactive
same,Potency,[3],inactive
same,Potency,[4],inactive
O=C1NC2CCCCN2C12CCN(CCCN1c3ccccc3CCc3ccc(Cl)cc31)CC2 (configuration not stated),Potency,[1],inactive
same,Potency,[2],inactive
same,Potency,[3],0.756 µM (active)
same,Potency,[4],inactive
Clc1cc(Cl)c(-c2c(Cl)c(Cl)cc(Cl)c2Cl)cc1Cl,Potency,[1],inactive
same,Potency,[2],inactive
same,Potency,[3],inactive
same,Potency,[4],inactive
CC1=CP(=O)(c2ccccc2)CC1 (configuration not stated),Potency,[1],inactive
same,Potency,[2],inactive
same,Potency,[3],inactive
same,Potency,[4],inactive
